# According to PubChem BioAssay AID1962 (The Scripps Research Institute Molecular Screening Center, 2009):
# The whole screen tested about 300,000 compounds, of which about 2,500 (0.83%) were called active. Only a selection was taken, and actives are over-represented in it overall. Values without a mark were called inactive.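 Rule for the calls: active = inhibition above the mean of all tested compounds plus 3 SD, set per screening campaign (cut at about 24% in these data); inactive = the rest.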
# System: tRNA 2'-phosphotransferase TPT1 (Candida albicans SC5314)
# Experiment: Candida albicans TPT1 enzyme inhibitors, primary screen, biochemical, fluorescence polarization (AID 1962);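 note: plate controls were DMSO alone for no effect and ferristatin control at 100 nM for full effect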
# Conditions: recombinant caTPT1, FP RNA substrate dephosphorylation; at 5 µM; stronger effect = higher value
row,Compound,inhibition
1,CC(NC(=S)Nc1ccccc1)C(c1cccs1)N1CCOCC1 (centres undefined),-0.68%
2,O=C(N1CCOCC1)N1CCOCC1,-4.04%
3,CC1CCCCC1NC(=O)CSc1nnc(-c2ccncc2)n1CCCN(C)C (centres undefined),-2.27%
4,CCOC(=O)c1c(CC(C)C)csc1/N=C/C1=C(O)CCCC1=O,98.3% (active)
5,Cc1cccc[n+]1CC(=O)c1ccccc1,-3.95%
6,CCC(C)CCN1CCN=C1N(C)C (centres undefined),0.6%
7,O=C(NC1CCCCC1)C1CCCN(S(=O)(=O)c2ccc(Br)s2)C1 (centres undefined),-22.4%
8,Cc1ccc(N=Cc2c(O)cc(C)oc2=O)c(C)c1,9.41%
9,O=C(c1c(F)cccc1Cl)N1CCN(c2ccccn2)CC1,0.41%
10,O=C(O)CCC(=O)NCc1ccc(C(=O)O)cc1,-6.54%
11,CCNc1nc(NCC)nc(N/N=C/c2ccc(O)c(OC)c2)n1,-0.04%
12,O=C(O)c1ccc(/C=C2\SC(=S)N(NC(=O)c3ccc(Br)cc3)C2=O)cc1,5.29%
13,CCN(CC)c1ccc2cc(C(N)=O)/c(=N\NC(=O)c3ccncc3)oc2c1,133% (active)
14,COc1cc(/C=N\Nc2nc(-c3cccs3)c(NC(C)=O)s2)ccc1O,-0.53%
15,CC(C)(C)c1ccc(C(=O)NCCn2c(N)c(C#N)c3nc4ccccc4nc32)cc1,9.05%
16,C#CCOCCOCCOCCNc1nc(N2CCN(C(=O)CCCCCCCCCCNC(=O)Cn3cc(CCCCCN)nn3)CC2)nc(N2CCN(C(=O)CCCCCCCCCCNC(=O)[C@H](CO)n3cc(CCCSC)nn3)CC2)n1,-0.6%
17,Oc1ccc(N=Cc2sc3ccccc3c2Cl)cc1,-0.62%
18,CSc1ncccc1C(=O)Nc1nc2ccc(F)cc2s1,-0.86%
19,Cc1ccc(N2CCN(C(=O)c3cccs3)CC2)c(C)c1,-2.58%
20,CN(c1ccccc1)c1ccc(/C=c2\s/c(=C(/C#N)C(=O)C(C)(C)C)n(Cc3ccco3)c2=O)cc1,151% (active)
21,Cn1cccc1/C=C1\SC(=S)N(NC(=O)c2ccc(Cl)cc2)C1=O,84.1% (active)
22,Cc1cs/c(=N\N=C\c2ccc(O)cc2)n1Cc1ccco1,2.86%
23,CCOc1cc(/C=C(\C#N)c2nc(-c3cccs3)c(NC(C)=O)s2)ccc1O,111% (active)
24,CC(C(=O)Nc1ccc(F)c(F)c1F)N1CCCCCC1 (centres undefined),-0.32%
